HepG2 viability: counter-screen for TGF-b inhibitors: cytotoxicity in HepG2 cells; HepG2 CAGA-GFP viability, ATP luminescence, 18 h; Potency, µM (titrated, usually from 46.1 µM), inactives show top-dose activity change, negative = cytotoxicity, actives largely listed as cytotoxic; actives 0.76% (n = 410,000); AID 588856; note: potency is the fitted concentration of half-maximal effect
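HepG2 CAGA-GFP cells (1000/well, DMEM with 1% FBS) received compound, then TGF-beta at 500 pg/mL final, and were incubated 18 hours at 37 degrees C. Viability was read by CellTiter-Glo luminescence. Media-only wells were set as complete cell-killing and DMSO as no toxicity.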
TDP1 block: TDP1 (human) enzyme inhibition; Potency, µM (top dose mostly 130 µM), for the others: at the top dose activity change, negative = inhibition, usual class: inhibitors; actives 0.28% (n = 350,000); AID 485290; Q9NUW8; recombinant TDP1, AlphaScreen DNA substrate cleavage; note: potency is the fitted concentration of half-maximal effect; % is set by controls: 0 for no effect and ±100 for the full control effect; nearly all actives have a fitted effect of over 40% in size
Target sequence (Q9NUW8 whole entry, looked up): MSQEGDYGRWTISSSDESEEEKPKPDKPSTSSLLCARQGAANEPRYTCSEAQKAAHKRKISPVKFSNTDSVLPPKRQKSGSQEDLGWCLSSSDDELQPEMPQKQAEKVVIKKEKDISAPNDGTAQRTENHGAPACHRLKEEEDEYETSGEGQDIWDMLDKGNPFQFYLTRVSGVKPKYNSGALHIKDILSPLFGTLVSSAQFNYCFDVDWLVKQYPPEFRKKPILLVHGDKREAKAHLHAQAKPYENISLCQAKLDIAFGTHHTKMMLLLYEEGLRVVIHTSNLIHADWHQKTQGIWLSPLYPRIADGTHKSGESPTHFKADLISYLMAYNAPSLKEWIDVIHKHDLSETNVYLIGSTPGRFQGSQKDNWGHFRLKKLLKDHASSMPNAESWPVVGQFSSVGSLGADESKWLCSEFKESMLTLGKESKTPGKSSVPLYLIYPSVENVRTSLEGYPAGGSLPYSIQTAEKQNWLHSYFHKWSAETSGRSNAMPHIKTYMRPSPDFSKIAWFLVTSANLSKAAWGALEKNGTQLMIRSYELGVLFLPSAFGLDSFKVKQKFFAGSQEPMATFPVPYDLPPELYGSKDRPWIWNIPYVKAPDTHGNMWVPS
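Here, a 5' biotin and 3' phosphotyrosine-FITC DNA oligonucleotide reports Tdp1 activity: intact substrate bridges AlphaScreen beads, while cleavage leaves a 3' phosphate and drops signal. All incubations at room temperature.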
IL-1B inflam inh: inhibitors of inflammasome signaling (IL-1 beta secretion) | AID 743279 | activity change, % at 57.5 µM | THP-1 LPS/ATP IL-1B secretion, AlphaLISA, 16 h; stronger effect = lower value | actives 4.7% (n = 360,000); in the data active = activity change below about -50%; inconclusive = mostly about -30% to -49%; note: % is set by controls: 0 for no effect and ±100 for the full control effect
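Secreted IL-1B measured by AlphaLISA bead assay after 16 h compound exposure of THP-1 cells; compounds (final up to 57.5 uM) added 1 h before LPS (250 ng/mL) and ATP (1.25 mM) stimulation; lower signal means less secretion.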
DT40 TDP1 CPT: growth inhibition of DT40 Tdp1-/-;hTDP1 cells with camptothecin (screen for TDP1 inhibitors); AID 686979; chicken DT40 Tdp1-/-;hTDP1 cells + 20 nM CPT, ATP luminescence, 48 h; actives 12% (n = 420,000); Potency, µM (doses to about 46.2 µM), inactives show at the highest dose activity change, negative = growth inhibition, actives largely listed as inhibitors; note: potency is the fitted concentration of half-maximal effect; % is set by controls: 0 for no effect and ±100 for the full control effect; nearly all actives have a fitted effect of over 55% in size
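Cell growth measured by CellTiter-Glo luminescence after a minimum 48 h, 37 C compound exposure with 20 nM CPT in Tdp1-knockout DT40 cells stably expressing hTDP1, seeded 400/well; qHTS titration format.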
TDP1 cell noCPT: qHTS for Inhibitors of human tyrosyl-DNA phosphodiesterase 1 (TDP1): qHTS in cells in absence of CPT; AID 686978, 2013; Potency, µM (highest dose often 46.2 µM), for inactives: at the top dose activity change, negative = growth inhibition, most hits filed as inhibitors; actives 15% (n = 420,000); DT40 Tdp1-/- hTDP1 cells, no CPT, ATP luminescence, 48 h; note: potency is the fitted concentration of half-maximal effect; % is set by controls: 0 for no effect and ±100 for the full control effect; nearly all actives have a fitted effect of over 55% in size
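No-CPT arm: Tdp1-/-;hTDP1 DT40 cells (400/well) plus compounds, incubated ≥48 hr at 37 °C. Readout CellTiter-Glo luminescence.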
TGFb inhibitor: TGF-b pathway inhibition | actives 1.2% (n = 410,000) | HepG2 CAGA-GFP TGF-b/SMAD3 reporter, GFP fluorescence, 18 h; TGF-beta stimulated, 500 pg/mL final | AID 588855 | Potency, µM (titrated, usually from 46.1 µM), for the others: at the top dose activity, negative = inhibition, most hits filed as inhibitors; note: potency is the fitted concentration of half-maximal effect; % is set by controls: 0 for no effect and ±100 for the full control effect; nearly all actives have a fitted effect of over 65% in size
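Using HEPG2 CAGA-GFP reporter cells at 1000 cells/well, we pinned test compounds, stimulated with recombinant TGF-beta (500 pg/mL final) and measured total well GFP after 18 h.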
Starred values were filed as active, the others as inactive; ? = inconclusive; nt = no result given; [ ] = remark or other dose. Compounds with a hit are over-represented: about 19% of the library has one in this group of screens. Unless noted, calls come from the whole dose curve; as a rule, active = well fitted curve in the direction sought with a large enough effect; inconclusive = small, poorly fitted or top-dose-only effect, or another doubt; inactive = no such curve, though single readings can be large; an effect the other way counts as inactive or inconclusive.

SMILES	HepG2 viability	TDP1 block	IL-1B inflam inh	DT40 TDP1 CPT	TDP1 cell noCPT	TGFb inhibitor
Cc1ccc(CNC(=O)C2CCCN(S(=O)(=O)c3c(C)n[nH]c3C)C2)cc1 (stereo not drawn)	-0.1%	5.9%	0.0	?	-21.3%	4.9%
COc1ccc(CN2C(=O)C(O)(CC(=O)c3ccc4c(c3)OCO4)c3ccccc32)cc1OC (stereo not drawn)	-2.2%	1.8%	20.9	6.31µM*	6.31µM*	-0.9%
Cc1ccc(C(=O)NCc2ccc3c(c2)OCO3)c(Cl)c1	-19.8%	nt	-23.9	-19.1%	-3.2%	0.1%
COc1cc2c(NC3CCN(C)CC3)nc(N3CCCCC3)nc2cc1OCCOCCN1CCCC1	-1.5%	nt	nt	12.6µM*	?	?
CC1CCCCN1S(=O)(=O)c1ccc(NC(=O)CSc2nnnn2C)cc1 (stereo not drawn)	-1.9%	-1.0%	0.0	-7.5%	-14.4%	-18.9%
O=C(CSc1ccc(-c2nc3ccccc3[nH]2)cn1)Nc1ccc(S(=O)(=O)N2CCCC2)cc1	-27.0%	0.0%	-8.3	?	13µM*	?
CC1CC(C)CN(C(=O)c2cc(-c3ccccn3)nc3ccccc23)C1 (stereo not drawn)	-1.8%	5.1%	12.0	?	-13.7%	-10.7%
Nc1cc(=O)[nH]c(SCc2ccc(Cl)cc2)n1	-19.3%	-2.3%	34.1	-2.1%	-25.4%	2.2%
CC(C)OCCCN1C=C2C(=O)C(C)(OC(=O)C3CCCC3)C(=O)C=C2C=C1c1ccsc1 (stereo not drawn)	nt	8.0%[12.3 µM]	nt	nt	nt	nt
CN(C)c1ccc(/C=C2/C[N+](C)(C)C/C(=C/c3ccc(N(C)C)cc3)C2=O)cc1	12.6µM*	nt	-98.2*	2.59µM*	3.66µM*	0.1%
CC=C(/C(=C/C)c1ccc(O)cc1)c1ccc(O)cc1	nt	10.0%[56.1 µM]	nt	nt	nt	nt
Cn1c(/C=C/c2ccc(Cl)cc2Cl)c([N+](=O)[O-])c(=O)n(C)c1=O	-13.6%	nt	-4.4	8.2µM*	5.17µM*	-2.3%
O=S(=O)(N[C@H]1C[C@@H](NS(=O)(=O)OCC(Cl)(Cl)Cl)C2CCCCC21)OCC(Cl)(Cl)Cl (stereo partly drawn)	-80.8%	nt	2.7	?	23.1µM*	?
CC(C)COc1ccc(CN=C(N)N=C(N)N)cc1Cl	-13.8%	1.9%	?	6.51µM*	4.11µM*	-11.7%
Cc1cc(NC(=O)CSc2nc3ccccc3cc2C#N)no1	-2.3%	-0.4%	-7.8	-7.4%	-15.0%	-7.2%
CCn1c(CNc2ccc(Cl)cc2)nnc1SCc1ccc(C)cc1	-22.7%	5.2%	?	?	-27.2%	?
COCc1c(C(=O)N2CCN(Cc3ccc4c(c3)OCO4)CC2)oc2ccccc12	-29.8%	3.4%	-3.3	?	?	-22.2%
Cc1cc(NC(=O)CS(=O)(=O)c2cn(Cc3ccc(F)cc3)c3ccccc23)no1	-16.9%	-2.5%	-1.3	20.6µM*	10.3µM*	-26.9%
Cc1ccc(-n2nnc(-c3nc(-c4cccs4)no3)c2N)c(C)c1	4.4%	2.6%	nt	4.4%	-25.7%	6.0%
CCCCN(CC)C(=O)C1CCCN(c2ncnc3onc(C)c23)C1 (stereo not drawn)	-11.3%	6.3%	nt	18.4µM*	20.6µM*	-15.9%
Cc1ccc(-c2cnc3c(Cl)c(C)nn3c2)cc1	-7.1%	5.9%	32.4	20.6µM*	10.3µM*	-6.2%
O=C(O)C1CCN(c2ccccc2[N+](=O)[O-])CC1	-34.5%	-2.7%	14.9	-20.6%	?	2.4%
COC(=O)[C@@]12C[C@@H](CC(=O)NCC34CC5CC(CC(C5)C3)C4)C(=O)N(Cc3ccco3)C1=CCC(C)(C)C2	nt	nt	3.1	16.4µM*	14.6µM*	nt
CCn1nc(C)c(Br)c1C(=O)Sc1ccccc1Cl	-48.5%	3.9%	-27.6	3.66µM*	4.61µM*	?
Cc1c(C)c2c(OCC(=O)NCc3ccccn3)cc3c(c2oc1=O)CCC(C)(C)O3	-28.2%	nt	?	14.6µM*	16.4µM*	-6.4%
SMILES	HepG2 viability	TDP1 block	IL-1B inflam inh	DT40 TDP1 CPT	TDP1 cell noCPT	TGFb inhibitor
CN1CCN(c2ccc(NC(=O)c3ccc(-c4cccc([N+](=O)[O-])c4)o3)cc2)CC1	-25.9%	5.1%	-54.8*	1.3%	?	0.3%
COc1cccc(-c2cc(C(=O)Nc3ccc(OC)cc3OC)no2)c1	-4.1%	2.7%	nt	3.8%	-15.0%	11.7%
C[C@H](C[C@H](N)C(=O)O)C(=O)O	nt	-9.5%	nt	1.2%	-4.0%	nt
CCN(CC)Cc1c(O)c(Cl)cc2c3c(c(=O)oc12)CCCC3	14.9%	3.1%	12.1	?	?	2.1%
CC(C)NC(=O)N1Cc2cc(C(=O)NC3CCCC3)nc(-c3cccc(-c4cccnc4)c3)c2[C@H]1CCO	nt	nt	-17.4	?	?	nt
CCCCCC(=O)N(c1ccc(OCC)cc1)S(=O)(=O)c1ccc2c(c1)n(C)c(=O)n2C	2.9%	4.7%	nt	20.6µM*	16.4µM*	10.9%
NNC(=O)c1ccc(COc2ccc3c(c2)CCC3)o1	-22.2%	-10.1%	8.9	5.6%	11.6%	0.0%
COc1ccc(CC(N)c2csc(NC(=O)c3ccccc3)n2)cc1 (stereo not drawn)	-34.8%	nt	?	?	?	-6.6%
COc1ccc(C(=O)NCC(c2ccco2)N2CCc3ccccc32)c(OC)c1 (stereo not drawn)	0.9%	nt	-11.8	?	7.31µM*	-14.2%
COC(=O)CC1C2(C)CC34OC5(C)O[C@@]6(C7/C(=C(/OC)C(C)C)C(=O)OC(c8ccoc8)[C@@]7(C)C(OC(=O)C(C)C)C(OC)[C@]6(O5)[C@@]13C)C(OC)[C@]4(OC)C2OC(C)=O (stereo partly drawn)	nt	-8.5%[56.1 µM]	nt	8.2µM*	13µM*	nt
COc1ccc(/C=N/NC(=O)c2cc(-c3ccccc3)nc3ccccc23)cc1O	-31.1%	nt	39.9	10.3µM*	1.3µM*	0.0%
COc1cc(NS(=O)(=O)c2ccc(NC(=O)COc3ccc(Cl)cc3Cl)cc2)nc(OC)n1	-26.3%	nt	nt	-3.4%	2.0%	?
CCCc1nc2ccccc2c(C(=O)O)c1CC	-3.9%	0.0%	3.1	-5.3%	-9.2%	18.0%
O=C(NNC(=S)NC(=O)c1sc2ccccc2c1Cl)c1ccc(Cl)cc1	-36.9%	10.8%	31.4	18.4µM*	?	0.0%
Cn1c(-c2ccccn2)[n+](C)c2ccccc21	-16.6%	-2.8%	32.4	-10.1%	17.1%	-12.3%
Cc1cc(C)n(CC(C)NC(=O)c2cc(COc3ccc(F)c(F)c3)on2)n1 (stereo not drawn)	-25.7%	nt	-6.9	?	16.4µM*	-18.0%

Compound activity: PubChem BioAssay, National Center for Advancing Translational Sciences (NCATS)
